USP30 inh – human USP30 deubiquitinase inhibition. Q70CQ3. actives 5.3% (n = 47,000). AID 1645860. purified USP30, Ub-rhodamine cleavage fluorescence. inhibition, % at 25 µM
USP8 block – blocks human USP8 ubiquitin-rhodamine cleavage; actives 4.2% (n = 47,000); P40818; AID 1645853; inhibition, % at 20 µM; purified USP8, Ub-rhodamine cleavage fluorescence, 30 min
Target sequence (P40818 whole entry, looked up): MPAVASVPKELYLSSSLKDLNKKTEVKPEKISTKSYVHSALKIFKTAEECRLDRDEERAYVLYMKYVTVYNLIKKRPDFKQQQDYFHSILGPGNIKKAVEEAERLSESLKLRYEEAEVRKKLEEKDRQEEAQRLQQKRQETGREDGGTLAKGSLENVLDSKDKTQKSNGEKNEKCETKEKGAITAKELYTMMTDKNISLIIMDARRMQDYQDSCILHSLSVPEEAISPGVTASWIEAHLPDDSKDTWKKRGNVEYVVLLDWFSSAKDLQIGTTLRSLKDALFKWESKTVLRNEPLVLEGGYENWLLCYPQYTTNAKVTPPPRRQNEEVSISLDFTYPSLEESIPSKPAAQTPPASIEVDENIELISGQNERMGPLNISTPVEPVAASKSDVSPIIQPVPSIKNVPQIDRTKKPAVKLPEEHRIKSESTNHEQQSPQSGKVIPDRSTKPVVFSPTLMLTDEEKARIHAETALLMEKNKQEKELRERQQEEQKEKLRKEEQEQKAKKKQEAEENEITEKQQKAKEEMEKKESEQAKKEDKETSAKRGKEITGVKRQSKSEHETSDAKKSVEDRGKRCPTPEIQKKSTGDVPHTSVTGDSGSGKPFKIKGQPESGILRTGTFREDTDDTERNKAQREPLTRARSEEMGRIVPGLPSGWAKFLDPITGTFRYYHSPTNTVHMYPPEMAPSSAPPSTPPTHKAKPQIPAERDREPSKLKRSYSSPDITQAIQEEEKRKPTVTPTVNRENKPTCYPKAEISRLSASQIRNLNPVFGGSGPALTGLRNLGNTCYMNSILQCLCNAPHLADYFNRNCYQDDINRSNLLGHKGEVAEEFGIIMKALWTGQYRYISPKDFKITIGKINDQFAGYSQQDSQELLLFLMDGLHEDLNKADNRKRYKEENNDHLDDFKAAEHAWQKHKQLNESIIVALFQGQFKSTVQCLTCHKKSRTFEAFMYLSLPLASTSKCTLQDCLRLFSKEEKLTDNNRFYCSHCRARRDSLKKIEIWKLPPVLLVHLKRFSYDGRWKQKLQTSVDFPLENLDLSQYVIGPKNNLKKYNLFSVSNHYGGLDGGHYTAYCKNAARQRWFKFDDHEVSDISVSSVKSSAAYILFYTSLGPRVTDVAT
OTUD3 inh – inhibitors of human OTUD3 deubiquitinase; Q5T2D3; purified OTUD3, Ub-rhodamine fluorescence, 2 h; inhibition, % at 25 µM; actives 0.7% (n = 47,000)
USP10 block – human USP10 deubiquitinase inhibition | Q14694 | purified USP10, Ub-rhodamine fluorescence, 60 min | inhibition, % at 20 µM | actives 1.1% (n = 47,000) | AID 1645856
USP28 block – blocks human USP28 ubiquitin-rhodamine cleavage. inhibition, % at 25 µM. AID 1645857. purified USP28, Ub-rhodamine cleavage fluorescence, 30 min. actives 3% (n = 47,000). Q96RU2
USP17 inh – blocks human USP17 ubiquitin-rhodamine cleavage; A8MUK1; purified USP17, Ub-rhodamine cleavage fluorescence, 3 h; inhibition, % at 50 µM; actives 6.5% (n = 47,000)
Each line names hits and unclear results; the compound was inactive in the other large screens. Rows were chosen to be rich in hits. Some 13% of all compounds tested hit in one or more screens of this group. No stated cut-off is given here; in the data, active means inhibition above about 30%; inactive means the rest.

Cc1ccc2nc(N(CCCN(C)C)C(=O)COc3ccccc3)sc2c1	USP30 inh 41, USP17 inh 36
O=c1[nH]c(C2CCN(S(=O)(=O)c3cccc4ccccc34)CC2)nc2c1nnn2Cc1ccccc1Cl	USP30 inh 31, USP28 block 33
O=S(=O)(NCc1ccccc1)c1ccc(-c2cc(C(F)(F)F)on2)s1	none
O=C(Cn1cc(C(=O)C2CCCCC2)c2ccccc21)Nc1ccccc1C(F)(F)F	none
COc1ccc(C(=O)NCC(c2ccco2)N2CCOCC2)cc1Cl (centres undefined)	none
CCOc1ccc(-c2csc3ncn(Cc4c(F)cccc4Cl)c(=O)c23)cc1	none (no result: USP30 inh, USP28 block)
CCOC(=O)N1CCN(C(=O)c2ccc3c(=O)n(Cc4ccco4)c(=O)[nH]c3c2)CC1	none
COc1cccc2cccc(O)c12	USP17 inh 85
CC(O)(CS(=O)(=O)Cc1ccccc1)C(=O)Nc1ccc(Cl)cc1Cl (centres undefined)	none
N#Cc1cccc(NC(=O)c2ccc3c(=O)n4c(nc3c2)CCCCC4)c1	USP17 inh 36
Cn1cncc1-c1cncc(C2CCCN(C(=O)c3ccc4nc[nH]c4c3)C2)n1 (centres undefined)	none
Cc1nc(C(=O)N[C@@H](C)C(=O)NCc2ccc3c(c2)OCO3)cc2c1[nH]c1ccccc12	USP17 inh 57
Cc1ccc(F)cc1S(=O)(=O)NC1CCCCNC1=O (centres undefined)	none
C[C@@H]1C(=O)O[C@H]2CC34[C@H]5C[C@@H](C(C)(C)C)C36[C@@H](OC(=O)[C@@H]6O)OC4(C(=O)O5)[C@]21O (some centres undefined)	USP30 inh 41
COc1ccc(NC(=O)CSc2nccn(-c3ccc(F)c(F)c3)c2=O)cc1Cl	none
CCOC(=O)c1sc(NC(=O)Cc2cccc3ccccc23)nc1C	none
COc1ccc(C(=O)Nc2ccc(-c3nc4ncccc4o3)cc2)cc1Br	USP17 inh 32.4
Cc1nc(C)c(CC(=O)N2CCCC(Cc3nccnc3N)C2)s1 (centres undefined)	none
CCOc1cc2[nH]c(=O)n(Cc3ccc(C(=O)NCCCN4CCC(C)CC4)cc3)c(=O)c2cc1OCC	USP30 inh 34.8
COC(=O)c1cc(OC)c(OC)cc1NC(=O)C1CCC1C(=O)O (centres undefined)	none
C=C[C@]1(C)C=C2C(=O)[C@]3(O)OC(=O)[C@@]4(CCCC(C)(C)[C@H]34)[C@@]2(O)CC1	USP17 inh 69.3
O=C(NC1CC1)c1ccc2c(=O)n3c(nc2c1)CCCC3	none (no result: USP30 inh, USP28 block)
Cc1ccc(Cn2ccc3nc(N4CCN(C)CC4)ncc3c2=O)cc1	none
COc1ccccc1Cc1cccc(C2CCCN2S(=O)(=O)N(C)C)n1 (centres undefined)	none
Cc1ccc(CNCc2cc3c(-c4ccc(F)cc4)nn(-c4ccccc4)c3[nH]c2=O)cc1	USP8 block 45
CCOc1ccccc1NC(=O)Nc1cccn2ncnc12	none
Cc1ccccc1NC(=NS(=O)(=O)c1ccccc1)c1ccc(Cl)cc1	USP28 block 43.7
O=C(NCCCO)c1cc2c(cn1)[nH]c1ccccc12	none
Cc1cccc(Nc2nc(C)cc(=O)n2CC(=O)Nc2ccccc2)c1	USP30 inh 30
Cc1cccc(NC(=O)CN2C(=O)C(O)(c3ccccc3)c3ccccc32)c1 (centres undefined)	none
CC(C)C(=O)N1c2ncnn2C(c2ccccc2)CC1c1ccccc1 (centres undefined)	none
COC(=O)c1cc(NC(=O)/C=C/c2ccc(Cl)cc2)ccc1N1CCOCC1	USP28 block 49.9
CC(=O)C(C)Sc1nc2ccccc2c(=O)n1-c1ccc(C)cn1 (centres undefined)	none
O=C(CCc1nnc2n(CCc3ccccc3)c(=O)c3ccccc3n12)NCc1ccccn1	none
Cc1cc2oc(=O)cc(C)c2cc1NC(=O)c1ccccc1Cl	none (no result: USP30 inh, USP28 block)
O=C(NCC1(c2ccccc2)CCC1)c1nc2n(n1)-c1ccccc1S(=O)(=O)N2	USP10 block 39
Cc1ccc(NC(=O)c2ccn(COc3ccc(F)cc3)n2)nc1	USP17 inh 59.9
Cc1cccc(C(=O)N2CCN(Cc3cc(=O)c4ccccc4[nH]3)CC2)c1	none
CCOc1ccc2[nH]c(=O)c(-c3nc4ccc(C)cn4c3NCc3ccccc3)cc2c1	USP10 block 31.1, USP28 block 31.6, USP17 inh 48.5
CCC(C(=O)Nc1ccc(N2CCOCC2)cc1)c1ccccc1 (centres undefined)	none
Cc1cnc(NC(=O)C2CC(=O)N(c3ccc4c(c3)OCCO4)C2)s1 (centres undefined)	none
COC[C@H]1CCCN1C(=O)CC[C@H]1CNC(=O)[C@@H]2[C@@H](CCN2C2CCOCC2)N1C	USP8 block 40, USP28 block 31
COc1ccccc1NC(=O)c1ccc(S(=O)(=O)N(C)Cc2ccccc2)cc1	USP30 inh 34
CN(C(=O)c1ccncc1)[C@H]1CC[C@@]2(C)C[C@H](c3ccccc3)C[C@](C)(O2)[C@@H]1O	USP28 block 80.8
Cc1cccc(S(=O)(=O)Nc2ccc(-c3nc4ccc(C)cc4s3)cc2)c1	none
O=S1(=O)CCN2C(=N1)Sc1cc(F)ccc12	none
CCn1cc(-c2nc(-c3ccccc3)no2)c(=O)c2cc(F)ccc21	USP17 inh 67
COc1ccc(CCC(=O)Nc2ccc3c(c2)Sc2ncccc2C(=O)N3C)cc1	USP28 block 54.6
O=C(CSc1nnc2n(-c3ccccc3)c(=O)c3ccccc3n12)c1ccc(F)cc1	USP8 block 36
COc1ccc(CC(=O)Nc2cccc(-c3nc4ncccc4o3)c2)cc1OC	USP28 block 54.8
CC(C)C(=O)O[C@H]1[C@H](C)C(=O)O[C@@H](C)[C@@H](NC(=O)c2cccc(NC=O)c2O)C(=O)O[C@@H]1C	USP30 inh 35, USP17 inh 45
Cc1c(Cl)cccc1NC(=O)Cn1ccc2ccccc2c1=O	USP17 inh 71.3
Oc1sc(C=Nc2ccc(F)cc2)c2ccccc12	USP8 block 67.7
CCOc1ccc(S(=O)(=O)Nc2ccc3c(c2)CC(=O)N3CC)cc1	none
Cc1cncc(C(=O)N2CCOCC(Cc3ccc4[nH]ncc4c3)C2)c1 (centres undefined)	none
Cc1cc(N2CC(C)OC2=O)nc(C2CCN(C(=O)OC(C)(C)C)CC2)n1 (centres undefined)	USP30 inh 35
CCC(C(=O)NC1CCCC1)N(C(=O)Cn1nnc(-c2ccc(C)o2)n1)c1ccccc1C (centres undefined)	none
CC(OC(=O)c1cc(=O)[nH]c2ccccc12)C(=O)Nc1ccc(F)cc1Cl (centres undefined)	USP17 inh 44.7
